Tests used:
Assay in all cases: DAPPL (digital affinity profiling via proximity ligation, sequencing); 10 mM Tris-HCl pH 7.5, 50 mM NaCl, 1 mM DTT, 4% glycerol, room temperature, 30 min; GST-TFs on glutathione beads, 16-mer random dsDNA library, 0.1% formaldehyde crosslink after washing; high values mean tight binding
Settings in all cases: protein: recombinant; tags: N-terminal GST; dsDNA, one strand shown
[1] = molecular target: T1, FLI1 (Homo sapiens, UniProt Q01543 1-452)
T1 sequence: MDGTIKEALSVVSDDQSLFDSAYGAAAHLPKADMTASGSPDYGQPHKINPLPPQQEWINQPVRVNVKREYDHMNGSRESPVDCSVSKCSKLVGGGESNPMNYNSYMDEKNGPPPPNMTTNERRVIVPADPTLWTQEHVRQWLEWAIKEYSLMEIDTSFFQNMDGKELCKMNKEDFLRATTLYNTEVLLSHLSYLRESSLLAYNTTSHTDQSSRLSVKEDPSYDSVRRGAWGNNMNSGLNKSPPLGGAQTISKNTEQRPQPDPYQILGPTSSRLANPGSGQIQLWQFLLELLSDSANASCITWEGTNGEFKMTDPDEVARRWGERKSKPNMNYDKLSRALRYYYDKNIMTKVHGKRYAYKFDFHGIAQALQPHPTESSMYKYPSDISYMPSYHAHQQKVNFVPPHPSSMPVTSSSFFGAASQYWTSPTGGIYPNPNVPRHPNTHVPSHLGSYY
Outline: (§1)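 GST fusions of human transcription factors were expressed in yeast and captured with glutathione beads. Once given DNA barcodes and pooled alongside a tag-only sample, they were incubated for 30 min at room temperature with 200 nmole of a random double-stranded 16-mer DNA library in Tris/NaCl/DTT/glycerol buffer, then washed, crosslinked (0.1% formaldehyde), proximity-ligated, PCR-amplified and sequenced on an Illumina NextSeq500. The binding signal of each hexamer is its read frequency for a factor divided by its frequency for the tag-only sample.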

[2] = molecular target: T2, ELK1 (Homo sapiens, UniProt P19419 1-428)
T2 sequence: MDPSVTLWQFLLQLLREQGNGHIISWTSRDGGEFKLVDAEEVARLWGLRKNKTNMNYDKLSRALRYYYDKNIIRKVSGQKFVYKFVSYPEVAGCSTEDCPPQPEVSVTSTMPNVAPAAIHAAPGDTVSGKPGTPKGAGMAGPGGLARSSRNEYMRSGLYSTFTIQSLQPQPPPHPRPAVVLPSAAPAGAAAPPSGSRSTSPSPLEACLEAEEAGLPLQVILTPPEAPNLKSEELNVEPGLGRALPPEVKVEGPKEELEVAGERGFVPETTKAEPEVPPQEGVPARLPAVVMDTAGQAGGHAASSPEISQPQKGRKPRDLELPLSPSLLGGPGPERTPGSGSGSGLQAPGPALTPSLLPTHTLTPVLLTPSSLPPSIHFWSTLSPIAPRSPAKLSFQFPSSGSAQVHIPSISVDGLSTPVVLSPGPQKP
Outline: as §1

[3] = molecular target: T3, GABPA (Homo sapiens, UniProt Q06546 1-454)
T3 sequence: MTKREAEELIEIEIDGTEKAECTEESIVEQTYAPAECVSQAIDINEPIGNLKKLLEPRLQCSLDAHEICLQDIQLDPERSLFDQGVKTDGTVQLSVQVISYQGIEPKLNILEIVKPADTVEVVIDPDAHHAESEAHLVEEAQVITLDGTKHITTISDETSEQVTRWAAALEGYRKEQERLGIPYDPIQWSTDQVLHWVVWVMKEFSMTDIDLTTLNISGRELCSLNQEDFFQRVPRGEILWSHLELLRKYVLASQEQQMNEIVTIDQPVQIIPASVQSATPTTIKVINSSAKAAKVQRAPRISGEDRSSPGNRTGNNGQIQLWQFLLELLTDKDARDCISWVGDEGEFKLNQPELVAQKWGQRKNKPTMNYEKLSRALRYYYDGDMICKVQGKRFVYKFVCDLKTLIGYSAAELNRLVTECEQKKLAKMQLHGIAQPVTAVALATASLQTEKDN
Outline: as §1

[4] = molecular target: T4, ERG (Homo sapiens, UniProt P11308 1-479)
T4 sequence: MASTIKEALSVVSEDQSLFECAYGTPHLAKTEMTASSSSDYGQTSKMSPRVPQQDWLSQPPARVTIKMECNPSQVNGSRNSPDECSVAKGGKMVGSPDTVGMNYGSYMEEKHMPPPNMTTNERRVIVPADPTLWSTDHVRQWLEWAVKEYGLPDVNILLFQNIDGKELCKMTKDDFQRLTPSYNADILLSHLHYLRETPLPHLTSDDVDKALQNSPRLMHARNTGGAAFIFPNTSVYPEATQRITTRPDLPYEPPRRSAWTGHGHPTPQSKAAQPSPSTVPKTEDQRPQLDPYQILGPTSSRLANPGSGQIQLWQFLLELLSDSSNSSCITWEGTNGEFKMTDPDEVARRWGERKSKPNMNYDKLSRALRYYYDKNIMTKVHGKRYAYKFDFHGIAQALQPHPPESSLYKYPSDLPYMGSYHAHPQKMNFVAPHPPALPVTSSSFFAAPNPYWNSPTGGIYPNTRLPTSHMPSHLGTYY
Outline: as §1

[5] = molecular target: ELF1 (Homo sapiens, UniProt P32519 1-619)
Outline: as §1

[6] = molecular target: T5, EHF (Homo sapiens, UniProt Q9NZC4 1-300)
T5 sequence: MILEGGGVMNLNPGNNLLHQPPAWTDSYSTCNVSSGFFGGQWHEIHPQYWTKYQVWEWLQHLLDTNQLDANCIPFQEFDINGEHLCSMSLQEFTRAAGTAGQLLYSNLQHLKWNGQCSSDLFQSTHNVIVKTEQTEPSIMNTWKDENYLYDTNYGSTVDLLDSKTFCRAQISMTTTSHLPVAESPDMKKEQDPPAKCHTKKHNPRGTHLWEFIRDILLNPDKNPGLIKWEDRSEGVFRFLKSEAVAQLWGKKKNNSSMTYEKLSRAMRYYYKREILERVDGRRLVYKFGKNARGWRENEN
Outline: as §1

[7] = molecular target: SPI1 (Homo sapiens, UniProt P17947 1-270)
Outline: as §1

[8] = molecular target: SPIB (Homo sapiens, UniProt Q01892 1-262)
Outline: as §1

[9] = molecular target: T6, ELK3 (Homo sapiens, UniProt P41970 1-407)
T6 sequence: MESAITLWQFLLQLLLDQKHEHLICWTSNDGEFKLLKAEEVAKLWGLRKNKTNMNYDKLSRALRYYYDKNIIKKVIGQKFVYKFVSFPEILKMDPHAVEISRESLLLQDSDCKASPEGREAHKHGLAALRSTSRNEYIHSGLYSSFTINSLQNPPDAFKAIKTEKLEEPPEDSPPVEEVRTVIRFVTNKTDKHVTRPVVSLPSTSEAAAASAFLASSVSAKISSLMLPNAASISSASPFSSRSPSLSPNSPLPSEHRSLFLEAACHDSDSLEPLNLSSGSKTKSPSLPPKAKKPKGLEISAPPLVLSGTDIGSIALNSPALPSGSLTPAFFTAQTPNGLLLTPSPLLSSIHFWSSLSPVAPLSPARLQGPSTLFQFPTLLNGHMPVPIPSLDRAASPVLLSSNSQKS
Outline: as §1

SPIB, sequence (Q01892 whole entry): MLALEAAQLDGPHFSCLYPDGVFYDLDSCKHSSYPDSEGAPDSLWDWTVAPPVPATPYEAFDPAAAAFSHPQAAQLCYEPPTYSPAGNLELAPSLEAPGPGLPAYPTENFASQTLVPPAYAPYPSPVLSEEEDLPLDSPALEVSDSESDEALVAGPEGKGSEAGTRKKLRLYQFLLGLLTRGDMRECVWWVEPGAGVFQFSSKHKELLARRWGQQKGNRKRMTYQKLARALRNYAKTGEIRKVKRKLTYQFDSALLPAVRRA
ELF1, sequence (P32519 whole entry): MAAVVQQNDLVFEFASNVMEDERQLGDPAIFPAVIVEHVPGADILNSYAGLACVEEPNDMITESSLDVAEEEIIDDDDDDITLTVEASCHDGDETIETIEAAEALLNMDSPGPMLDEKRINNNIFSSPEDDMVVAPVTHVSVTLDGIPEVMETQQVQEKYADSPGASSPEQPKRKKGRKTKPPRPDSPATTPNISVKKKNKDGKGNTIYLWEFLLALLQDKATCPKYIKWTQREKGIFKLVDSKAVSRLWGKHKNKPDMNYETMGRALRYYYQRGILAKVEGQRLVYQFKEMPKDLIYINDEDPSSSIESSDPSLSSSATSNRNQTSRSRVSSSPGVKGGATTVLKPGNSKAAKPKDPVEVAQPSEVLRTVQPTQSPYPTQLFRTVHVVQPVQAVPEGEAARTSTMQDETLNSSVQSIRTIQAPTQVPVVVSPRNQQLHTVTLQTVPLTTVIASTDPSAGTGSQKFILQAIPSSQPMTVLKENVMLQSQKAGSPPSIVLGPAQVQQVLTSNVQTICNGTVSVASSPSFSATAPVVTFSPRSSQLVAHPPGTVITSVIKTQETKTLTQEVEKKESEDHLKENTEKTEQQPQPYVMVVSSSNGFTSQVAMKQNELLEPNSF

Sequence	binding signal [1]	binding signal [2]	binding signal [3]	binding signal [4]	binding signal [5]	binding signal [6]	binding signal [7]	binding signal [8]	binding signal [9]
ACTCTC	1.5 fold enrichment (6-mer frequency, TF over GST control)	1.59 fold enrichment (6-mer frequency, TF over GST control)	1.41 fold enrichment (6-mer frequency, TF over GST control)	1.47 fold enrichment (6-mer frequency, TF over GST control)	1.55 fold enrichment (6-mer frequency, TF over GST control)	1.47 fold enrichment (6-mer frequency, TF over GST control)	1.49 fold enrichment (6-mer frequency, TF over GST control)	1.47 fold enrichment (6-mer frequency, TF over GST control)	1.44 fold enrichment (6-mer frequency, TF over GST control)
AACTGC	1.34 fold enrichment (6-mer frequency, TF over GST control)	1.47 fold enrichment (6-mer frequency, TF over GST control)	1.32 fold enrichment (6-mer frequency, TF over GST control)	1.32 fold enrichment (6-mer frequency, TF over GST control)	1.42 fold enrichment (6-mer frequency, TF over GST control)	1.33 fold enrichment (6-mer frequency, TF over GST control)	1.45 fold enrichment (6-mer frequency, TF over GST control)	1.41 fold enrichment (6-mer frequency, TF over GST control)	1.25 fold enrichment (6-mer frequency, TF over GST control)
ATTCTC	1.35 fold enrichment (6-mer frequency, TF over GST control)	1.27 fold enrichment (6-mer frequency, TF over GST control)	1.32 fold enrichment (6-mer frequency, TF over GST control)	1.25 fold enrichment (6-mer frequency, TF over GST control)	1.24 fold enrichment (6-mer frequency, TF over GST control)	1.27 fold enrichment (6-mer frequency, TF over GST control)	1.27 fold enrichment (6-mer frequency, TF over GST control)	1.32 fold enrichment (6-mer frequency, TF over GST control)	1.42 fold enrichment (6-mer frequency, TF over GST control)
TATCTT	1.46 fold enrichment (6-mer frequency, TF over GST control)	1.31 fold enrichment (6-mer frequency, TF over GST control)	1.38 fold enrichment (6-mer frequency, TF over GST control)	1.26 fold enrichment (6-mer frequency, TF over GST control)	1.36 fold enrichment (6-mer frequency, TF over GST control)	1.3 fold enrichment (6-mer frequency, TF over GST control)	1.3 fold enrichment (6-mer frequency, TF over GST control)	1.28 fold enrichment (6-mer frequency, TF over GST control)	1.24 fold enrichment (6-mer frequency, TF over GST control)

Reference: publication PMC7862700, “An all-to-all approach to the identification of sequence-specific readers for epigenetic DNA modifications on cytosine”
